Most compounds without a hit are left out; they make up all but 7.5% or so of the library.
ELG1 genotoxic = genotoxicity induction in ELG1-luciferase HEK293T cells. HEK293T ELG1-luciferase reporter, luminescence, 16 h. Potency, µM (highest dose often 46 µM), most hits filed as activators. 1.3% of 330,000 active; further: nearly all actives have a fitted effect of over 60% in size
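HEK293T cells expressing luciferase-tagged ELG1 were treated with compound or DMSO for 16 hr at 37°C. Luciferase activity was then read after 30 min with ONE-Glo at room temperature; rising signal flags genetic stress.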
Rab9 prom act = activates the Rab9 promoter; Huh7 Rab9 promoter-luciferase reporter, luminescence, 24 h; Potency, µM (doses to about 9.22 µM), most hits filed as activators; 2.8% of 320,000 active; AID 485297; further: nearly all actives have a fitted effect of over 60% in size
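Stable Rab9-luc Huh7, 1500 cells/well, 2 h settle; cmpd in DMSO, 24 h, 37 °C/5% CO2; luciferase reagent 10 min RT; luminescence.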
SMN2 splice enh = SMN2 splice variant enhancement. HEK293 SMN2-luciferase splicing reporter, luminescence, 30-36 h. Potency, µM (doses to about 46.1 µM), usual class: activators. 2.8% of 210,000 active; further: nearly all actives have a fitted effect of over 55% in size
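HEK293 cells carry an SMN2 […]–luciferase reporter in which exon 7 inclusion puts luciferase in frame. Cells were plated 10-12 h before compound addition, then incubated 30-36 h at 37C. ONE-Glo luminescence was read; sodium butyrate at 4.5 mM final served as control.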
NPC1 promoter act = NPC1 promoter activation; Huh7 NPC1 promoter luciferase reporter, 24 h; Potency, µM (series often up to 9.22 µM), most hits filed as activators; 2.4% of 320,000 active; AID 485313; further: nearly all actives have a fitted effect of over 60% in size
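Luminescence read-out of NPC1 promoter-driven luciferase in stably transfected Huh7 cells; compounds delivered in DMSO and left 24 h at 37C, 5% CO2, qHTS titration format.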
KinaseGlo FLuc = counter-screen: inhibitors of Kinase-Glo firefly luciferase; Q27757; Kinase-Glo luciferase, ATP luminescence, 8 min; Potency, µM (doses to about 38.3 µM), usual class: inhibitors; 0.28% of 200,000 active; AID 1379; further: nearly all actives have a fitted effect of over 60% in size
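Substrate mix (final 50 mM imidazole pH 7.2, 50 mM KCl, 7 mM MgCl2, 10 uM ATP, 0.01% Tween 20, 0.05% BSA) plus pin-tool compound, then Kinase-Glo detection mix; 8 min ambient, luminescence read.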
FLuc modulator = firefly luciferase modulation, counter-screen for miR-21 project; purified FLuc, Km substrates, luminescence inhibition; Potency, µM (top dose mostly 57.5 µM), hits mostly inhibitors; 6.9% of 360,000 active; AID 588342; further: nearly all actives have a fitted effect of over 55% in size
Target sequence (P08659 whole entry, looked up): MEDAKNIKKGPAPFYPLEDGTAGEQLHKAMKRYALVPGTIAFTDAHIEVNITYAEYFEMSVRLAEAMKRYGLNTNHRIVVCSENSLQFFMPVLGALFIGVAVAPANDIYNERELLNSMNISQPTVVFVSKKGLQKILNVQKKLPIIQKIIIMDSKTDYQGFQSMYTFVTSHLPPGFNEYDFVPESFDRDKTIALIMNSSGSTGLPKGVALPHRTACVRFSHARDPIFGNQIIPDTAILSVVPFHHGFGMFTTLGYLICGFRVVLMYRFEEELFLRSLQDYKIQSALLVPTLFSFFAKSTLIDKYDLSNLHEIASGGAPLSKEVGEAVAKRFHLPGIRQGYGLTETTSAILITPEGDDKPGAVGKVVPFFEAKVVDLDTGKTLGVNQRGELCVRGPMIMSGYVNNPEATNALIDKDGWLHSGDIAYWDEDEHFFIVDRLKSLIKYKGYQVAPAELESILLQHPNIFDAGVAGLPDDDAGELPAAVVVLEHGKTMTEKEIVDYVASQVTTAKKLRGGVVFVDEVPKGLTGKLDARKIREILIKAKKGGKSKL
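Biochemical qHTS of compounds, final roughly 60 µM downward over six points, against 10 nM purified firefly luciferase using Km concentrations of substrates (10 uM D-luciferin, 10 uM ATP) in Tris acetate pH 7.5 buffer; luminescence output.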
Hits are given with their value; n = inactive; u = inconclusive; x = not tested or not shown. The call rests on the fitted dose curve; in most records, active means well fitted curve in the direction sought with a large enough effect; inconclusive means small, poorly fitted or top-dose-only effect, or another doubt; inactive means no such curve, though single readings can be large; an effect the other way counts as inactive or inconclusive.

SMILES	ELG1 genotoxic	Rab9 prom act	SMN2 splice enh	NPC1 promoter act	KinaseGlo FLuc	FLuc modulator
C=CCNC(=O)c1onc(CSc2ccc(Cl)cc2)c1C(=O)NCC=C	n	n	x	n	x	n
CN(C)S(=O)(=O)Oc1ccc(C(=O)Nc2cccc(Cl)c2)cc1	u	u	13µM	u	n	12µM
COC(=O)CNc1c(-c2ccccc2)nc2ccc(Br)cn12	u	u	n	u	n	7.57µM
O=C(Nc1nnc(C2CC2)s1)C1COc2ccccc2O1 (stereo not drawn)	4.1µM	0.89µM	5.6µM	2.8µM	n	11µM
COc1cccc(CNc2ncc(Br)cc2Br)c1O	n	u	n	u	n	26.9µM
Clc1cccc(-n2ncc3c(NC4CCCCC4)ncnc32)c1	x	x	x	x	x	4.8µM
Cc1ccc(C(=O)CSc2nsc(C)c2C#N)cc1	u	3.16µM	12.6µM	3.55µM	n	10.7µM
Cc1sc(-c2cc3c([nH]c2=O)CC(c2ccccc2)CC3=O)nc1-c1ccc(Cl)cc1 (stereo not drawn)	x	x	n	x	x	n
CCN(c1ccccc1C)S(=O)(=O)c1nnc(NC(=O)c2ccc(OC)c(OC)c2)s1	x	x	x	x	x	n
O=C(c1cccc(F)c1)N1CCc2ccccc21	n	n	n	n	n	n
O=C(N/N=C/c1ccc2c(c1)OCO2)c1cc(-c2ccncc2)nc2ccccc12	n	n	n	n	n	12µM
COc1ccc2cc3cc(C(=O)N4CCCCC4C)oc3nc2c1 (stereo not drawn)	2.3µM	0.45µM	x	1.1µM	x	3.4µM
COc1ccc(CCN2CCCC(CN(C)C(=O)c3ccoc3)C2)cc1 (stereo not drawn)	16.4µM	2.24µM	x	2.51µM	x	15.1µM
CCOc1ncccc1C(=O)Nc1ccc(-c2cn3ccsc3n2)cc1	n	n	n	n	n	n
O=C(NNC(=O)c1ccccc1O)c1ccc(Br)cc1	n	u	x	u	x	12µM
Cc1nn(-c2ccccc2)c(Cl)c1/C=N/NC(=O)CNC(=O)c1ccccc1Cl	n	n	n	n	n	19µM
Cc1ccc(-c2cc(C(=O)NCc3ccco3)c3ccccc3n2)o1	n	n	n	n	n	12µM
Fc1cccc(Cl)c1CSc1nnc(-c2ccncc2)o1	u	4.5µM	x	u	x	15µM
N#C/C(=C\c1ccccc1)c1ccccn1	u	u	n	u	n	19µM
COc1ccccc1N1CCN(/N=C\c2ccc(C)o2)CC1	u	3.2µM	11µM	3.5µM	n	21µM
Clc1cccc(CSc2ccc(-c3cccnc3)nn2)c1	n	n	n	n	n	u
CC(C)(C)c1ccc(C(=O)Nc2onc3c2CCCC3)cc1	x	x	11µM	x	x	0.34µM
Cc1cc(=O)oc2cc(NC(=O)c3ccc(OC(F)F)cc3)ccc12	4.47µM	u	x	u	x	n
CCOc1ccccc1Nc1nc(-c2cccc(Cl)c2)c2c(n1)-c1ccccc1OC2	x	x	x	x	x	10.7µM
CCN(CC(=O)Nc1c(F)cccc1F)C(=O)CCSc1ccc(F)cc1	n	n	x	n	x	n
SMILES	ELG1 genotoxic	Rab9 prom act	SMN2 splice enh	NPC1 promoter act	KinaseGlo FLuc	FLuc modulator
CCOC(=O)c1ccc(S(=O)(=O)N2CCN(CCc3ccncc3)CC2)cc1	n	x	x	x	x	x
Cc1ccc(-c2nc3cccnc3s2)cc1NS(=O)(=O)c1ccc2c(c1)CCCC2	n	n	n	n	n	n
Oc1ccccc1N1CCN(c2ccc3ccccc3n2)CC1	u	0.398µM	x	1.26µM	x	5.36µM
COc1ccc(Cn2c(SCc3ccc(C(=O)NC(C)C)cc3)nc3cccnc32)cc1	x	x	x	x	x	n
COc1cccc(-c2nc3sc4c(c3c(=O)[nH]2)CCCCC4)c1	u	u	0.89µM	u	n	0.15µM
CC(=O)C1=C(O)C(=O)N(c2ccc(O)cc2)C1c1ccccc1Cl (stereo not drawn)	n	n	x	n	x	n
COc1ccc(N2C(=O)CSC23C(=O)N(CC(=O)NC2CCCCC2)c2ccccc23)cc1 (stereo not drawn)	x	x	x	x	x	n
Oc1ccccc1-c1nnc(-c2ccc(C(F)(F)F)cc2)o1	u	n	n	n	n	u
CCOc1ccccc1NCc1cc(=O)oc2cc(C)ccc12	n	n	x	n	x	u
